In the supplement of paper PMC6555819:

What was measured:
Assay in all cases: PBM binding z-score (relative to random genomic background probes); higher = stronger binding; sequences stand for … in GC…GCGATTGACAGCGTAGAATGAAGG
[1] = test system: FXR:RXRa (NR concentration 270 nM, RXRa partner concentration 90 nM)
Procedure, shortened: (§1)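 For binding z-scores, the reference was random background probes on custom Agilent 4×180K protein-binding microarrays. These arrays were incubated 1 h with ligand-free nuclear receptor dimers in PBS pH 7.4, 2% milk, 0.02% Triton X-100, 1 mM DTT, 0.2 mg/mL BSA and 0.4 mg/ml salmon testes DNA. Fluorescence was scanned after antibody detection of each partner (one per run) and regression-normalized.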

[2] = test system: LXRa:RXRa (NR concentration 270 nM, RXRa partner concentration 90 nM)
Procedure, shortened: as §1

[3] = test system: LXRa homodimer (NR concentration 270 nM)
Procedure, shortened: as §1

[4] = test system: LXRb:RXRa (NR concentration 270 nM, RXRa partner concentration 90 nM)
Procedure, shortened: as §1

[5] = test system: LXRb homodimer (NR concentration 270 nM)
Procedure, shortened: as §1

[6] = test system: PPARa:RXRa (NR concentration 270 nM, RXRa partner concentration 90 nM)
Procedure, shortened: as §1

[7] = test system: PPARg:RXRa (NR concentration 180 nM, RXRa partner concentration 90 nM)
Procedure, shortened: as §1

[8] = test system: PPARg:RXRa 270nM:90nM, anti-RXR (NR concentration 270 nM, RXRa partner concentration 90 nM)
Procedure, shortened: as §1

[9] = test system: PPARg:RXRa 30nM:10nM, anti-RXR (NR concentration 30 nM, RXRa partner concentration 10 nM)
Procedure, shortened: as §1

[10] = test system: PPARg:RXRa 90nM:30nM, anti-RXR (NR concentration 90 nM, RXRa partner concentration 30 nM)
Procedure, shortened: as §1

| Sequence | PBM binding z-score [1] | PBM binding z-score [2] | PBM binding z-score [3] | PBM binding z-score [4] | PBM binding z-score [5] | PBM binding z-score [6] | PBM binding z-score [7] | PBM binding z-score [8] | PBM binding z-score [9] | PBM binding z-score [10] |
| --- | --- | --- | --- | --- | --- | --- | --- | --- | --- | --- |
| CCTACTGGGCCATCAGGCCATTGATATCAACGTT | 0.133 | -0.192 | -0.106 | -0.246 | -0.678 | 0.569 | 1.16 | 1.79 | 0.105 | 0.915 |
| TCACATAGGTAAAAGGTGAAAGTCGGTGTGGTAA | 1.8 | 1.56 | 0.139 | 1.69 | -0.337 | 4.37 | 5.76 | 6.66 | 5.78 | 7.03 |
| TTACCTAGGTGAAGGTCGTTGATCCCTCTGTAGA | 2.2 | 1.82 | -0.334 | 1.6 | -0.843 | 2.32 | 1.4 | 2.36 | 0.624 | 1.55 |
| CAAACTAGGTCGCCGGAAGGTCAAAGTCCGCATG | 3.54 | 4.14 | 2.85 | 3.54 | 0.401 | 4.61 | 5.39 | 4.95 | 2.29 | 4.13 |
| TCTGCTAGGTCAGCGATGGTCAGCTAATCTGCTA | 1.17 | 0.657 | -0.944 | 0.271 | -0.838 | 1.66 | 0.772 | 1.62 | 1.56 | 1.29 |
| TCTAGTTGGTCAAAGGTCACACGCTCGAAATGCG | 6.24 | 5.77 | 4.22 | 5.45 | 1.94 | 6.6 | 12 | 10.1 | 12.1 | 11.5 |
| ATCGAAAGGTCGGAGGTGAGTATACCCACCCGAA | 2.56 | 2.13 | -0.237 | 1.67 | 0.308 | 3.57 | 2.78 | 3.13 | 1.04 | 2.13 |
| TCTTGTAGATCAAGCTGGTTAAGAAAGCCTGAGT | -0.0681 | -0.116 | -0.611 | 0.0138 | -0.299 | 0.383 | -0.868 | 1.04 | 2.54 | 1.73 |
| CCTCGGAGGAGAACAGGAGGTCAGAGCTGCCAGA | 1.12 | 1.8 | 1.57 | 1.43 | -0.244 | 1.87 | 0.262 | 0.0579 | -0.552 | -0.216 |
| ACTAGTTGGTCATCTGAGGTCACACACAATTCGG | 3.47 | 5.26 | 5.1 | 4.09 | 1.65 | 3.98 | 2.52 | 2.62 | 1.13 | 2.05 |
| GCGACTGGGGCAAATCAGGTTACCATAAGGTTGG | 0.683 | 0.358 | -0.1 | 0.749 | -0.654 | 1.73 | 1.28 | 1.07 | -0.18 | 0.553 |
| CCTCGGAGGACAACAGGAGGTGAGAGCTGCCAGA | -0.0702 | -0.357 | -0.536 | -0.619 | -0.875 | -0.108 | 0.133 | -0.73 | -0.83 | -0.93 |
| ATCTCTGGGTAAGACTCAGTTCAGTGAAGAACGC | 0.0881 | 0.209 | 0.369 | 0.319 | 0.684 | 0.1 | 0.0592 | 0.276 | 0.108 | 0.0741 |
| ACAGACAGGTGATGAAGCTAACTCAGGCTATCAT | -0.132 | -0.408 | -0.326 | -0.472 | -0.446 | -0.116 | 0.522 | -0.13 | -0.153 | -0.11 |
| CGTCCAAGGTTAAAGGTCAGTGAAGAGATGACGG | 6.23 | 5.21 | 1.72 | 4.9 | 0.226 | 6.28 | 8.06 | 7.36 | 6.31 | 8.12 |
| GCTTACGGGTAAAAGGTTATAGCATGAATAGAAT | 1.77 | 2.73 | 0.384 | 2.57 | 0.0166 | 4.81 | 7.24 | 7.67 | 6.08 | 8.3 |
| GCTAGTTGGTCAGTAAAAGGTCACACAGCGGTCG | 3.2 | 4.47 | 4.65 | 4.17 | 0.715 | 4.62 | 2.84 | 4.58 | 2.15 | 4.37 |
| CCTAGAAGGCCAGGGTCACTCAAGCATTTCGCTT | 2.51 | 1.79 | -0.266 | 2.02 | -0.312 | 3.12 | 0.628 | 1.35 | -0.294 | 0.786 |
| GCGACGGGGGCAAAGCAGGTTACCATAAGGTTGG | 3.46 | 4.5 | 0.414 | 4.42 | 5.27 | 4 | 1.96 | 3.58 | 1.84 | 3.04 |
| ACAGACATGTGAGTGAAGGTAACTCAGCTGGACG | -0.28 | -0.449 | -0.659 | -0.669 | -0.436 | -0.3 | 0.817 | -0.286 | -0.111 | 0.163 |
| CAAACTAGGTCAAGAGGTCAAAGTACGCTTCCCG | 7.11 | 6.18 | 5.74 | 5.71 | 2.26 | 6.64 | 10 | 8.3 | 7.25 | 8.63 |
| GCTAGCAGACCATTTGGGTCACTCAATGACGGGC | -0.199 | -0.301 | -0.619 | -0.213 | -1.15 | 0.904 | 0.52 | -0.0173 | -0.573 | -0.229 |
| CCGACTGGGGCAGAAAGCTTACCATACCATCCGG | -0.854 | -0.845 | -0.778 | -0.743 | -0.693 | -0.683 | 0.434 | -0.227 | -0.693 | -0.772 |
| ACAGACAGGTGAGCGAAGGTAACTCAGCTGGACG | -0.11 | -0.471 | -0.638 | -0.645 | -0.759 | 0.0839 | 0.737 | -0.0383 | -0.389 | 0.269 |
| CTCGAAAGGTCGTGCTCAAGTGAGTATACCAAAC | 5.4 | 3.95 | 0.0272 | 3.51 | 0.363 | 4.73 | 2.57 | 3.77 | 0.732 | 2.35 |
